Bioassay records from PubChem.
Shown are actives, neighbours in structure and some others; about 0.8% of the full set was active somewhere.
TRPML1 inh – blocks the human TRPML1 channel; Q9GZU1; TRPML1-inducible cells, Ca2+ dye fluorescence, FDSS; hits give low values; inhibition of EC80 agonist-evoked calcium signal; activity change, negative = inhibition, % (no concentration beside the values); 390,000 tested, 0.02% active; AID 624415; in the data active = activity change below about -50%; inconclusive = between about -30% and that limit;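 also: stimulus is agonist 54-4 at its EC80 concentration; % is scaled to controls: 0 for no effect and ±100 for the full control effect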
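TRPML1-DL cells, Tet-induced overnight (~16 h, 37 °C) at 1,500 cells/well, were loaded with Ca8 no-wash dye plus quencher for 45-90 min at room temperature. Compounds were pinned during FDSS kinetic reading; agonist 54-4 at EC80 (4 uM final) then added.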
TRHR agonist-1 – TRH receptor (human) agonism; P34981; TRHR cells, calcium flux fluo-8, FDSS agonist mode; activation, % at 2 µM; 360,000 tested, 0.18% active; AID 493084; in the data active = activation above about 30%; also: 0% is about no effect
Target sequence (P34981 whole entry, looked up): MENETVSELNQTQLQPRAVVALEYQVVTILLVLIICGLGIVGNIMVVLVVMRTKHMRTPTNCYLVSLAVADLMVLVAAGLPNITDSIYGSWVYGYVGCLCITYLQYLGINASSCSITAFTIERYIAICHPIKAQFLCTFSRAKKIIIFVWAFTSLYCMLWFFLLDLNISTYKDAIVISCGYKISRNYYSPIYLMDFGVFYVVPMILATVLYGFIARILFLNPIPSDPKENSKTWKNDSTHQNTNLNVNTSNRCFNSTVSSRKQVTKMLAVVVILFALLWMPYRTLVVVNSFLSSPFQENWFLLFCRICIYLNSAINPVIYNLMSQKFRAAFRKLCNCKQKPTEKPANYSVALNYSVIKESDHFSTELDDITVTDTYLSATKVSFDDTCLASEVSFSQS
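In this calcium-flux screen, cells bearing human TRHR are dye-loaded with fluo-8, baselined for 10 cycles, then exposed to library compounds; positive kinetic calcium responses during the agonist phase mark hits, with TRH as control.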
TRPML1 ag – agonists of human TRPML1 channel; TRPML1-expressing cells, Ca2+ dye fluorescence, FDSS; 410,000 tested, 0.12% active; activation, % (no concentration beside the values); in the data active = activation above about 50%; inconclusive = mostly about 30% to 49%; also: 0% is about no effect
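Cells: TRPML1-DL, 1X Tet inducer, ~16 h at 37 degrees C/5% CO2. Dye: ABD Ca8 no-wash + quencher, 45-90 min RT. Read: 10 s baseline, compound add, 110 s agonist phase; 54-4 EC80 (4uM final), 110 s antagonist phase.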
TRHR enhancer-1 – allosterically enhances the human TRH receptor; P34981; TRHR cells, fluo-8 calcium fluorescence, EC20 TRH enhancement; enhancement, % at 2 µM; 360,000 tested, 0.66% active; AID 493056; in the data active = enhancement above about 30%; also: 0% is about no effect
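Enhancer read-out: after compound pinning and an initial kinetic agonist-mode read, an EC20 of TRH (10 nM final) was injected and fluo-8 calcium signal (Ex 480/Em 530) followed at 1 s/cycle for 100 cycles in TRHR-expressing cells.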
GRP78 ERSR act – induces the endoplasmic reticulum stress response in human glioma cells | Potency, µM, without a hit: at the top dose activation, most hits filed as activators | 420,000 tested, 0.02% active | AID 602332 | U87-MG GRP78 promoter luciferase reporter, 16 h; also: potency is read from the fitted curve at half-maximal effect; series mostly up to about 76 µM; % of control where 0% means no effect; nearly all actives have a fitted effect of over 35% in size
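ERSR induction read as luciferase luminescence (Bright-Glo, 10 min at room temperature) in stably transfected human U87-MG glioma cells exposed to compounds for 16 h, using GRP78 as sensor.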
TRHR enhancer-2 – human TRH receptor allosteric enhancement confirmation; shares compounds with TRHR enhancer-1; TRH receptor cell assay, enhancer confirmation qHTS; activity change, negative = inhibition, % at 46.1 µM; 970 tested, under 10 active;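 also: compound effect scored on response to added TRH at EC20 of 10 nM; 0% is about no effect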
TRHR agonist-2 – human TRH receptor agonism confirmation; 970 tested, 8% active; TRHR-expressing cells, agonist activation read-out; shares compounds with TRHR enhancer-1; Potency, µM (doses to about 46.1 µM), without a hit: top-dose activation, actives largely listed as activators; AID 493078; also: potency is read from the fitted curve at half-maximal effect; 0% is about no effect; nearly all actives have a fitted effect of over 75% in size
The depositor's hits bear a star; ! = not confirmed by another sample. Unless noted, calls follow the shape of the dose curve; as a rule, active = well fitted curve in the direction sought with a large enough effect; inconclusive = small, poorly fitted or top-dose-only effect, or another doubt; inactive = no such curve, though single readings can be large; an effect the other way counts as inactive or inconclusive.

How did C=CCN(Cc1cn(C)nc1-c1cccc(Cl)c1)C1CCS(=O)(=O)C1 (configuration not stated) do in these assays?
TRPML1 inh: 5; TRHR agonist-1: 0; TRPML1 ag: 0; TRHR enhancer-1: 46*; GRP78 ERSR act: -2%; TRHR enhancer-2: -3; TRHR agonist-2: 0%

What do the screens show for `CCC1CN(CC(=O)NCc2cc(C)n(C)n2)Cc2cc(OC)ccc2O1` (configuration not stated)?
GRP78 ERSR act: -2%

Results for O=C(Cc1nc2ccccc2[nH]1)N1CCC(n2c(C3CCC3)nc3cccnc32)CC1 ?
GRP78 ERSR act: -7%

How did CC(SCc1ccccc1)C(=O)Nc1ccccc1F (configuration not stated) do in these assays?
TRPML1 inh: 41; TRHR agonist-1: 0; TRPML1 ag: -2; TRHR enhancer-1: 56*; GRP78 ERSR act: -2%; TRHR enhancer-2: 1; TRHR agonist-2: 0%

How did CNC(=O)CN(C)S(=O)(=O)c1ccc(OC)c(Cl)c1 do in these assays?
TRPML1 inh: -3; TRHR agonist-1: 0; TRPML1 ag: 1; TRHR enhancer-1: 75*; GRP78 ERSR act: -4%; TRHR enhancer-2: -4; TRHR agonist-2: -1%

How did Cc1ccc(C(=O)CN2C(=O)NC3(CCc4ccccc43)C2=O)s1 (configuration not stated) do in these assays?
TRPML1 inh: 11; TRHR agonist-1: -1; TRPML1 ag: 1; TRHR enhancer-1: 58*; GRP78 ERSR act: -1%; TRHR enhancer-2: -2; TRHR agonist-2: -1%

What do the screens show for `CC1(C)CN=C(N(Cc2ccccc2)C(=O)Nc2ccccc2)S1`?
TRPML1 inh: -16; TRHR agonist-1: 3; TRPML1 ag: 6; TRHR enhancer-1: 42*; GRP78 ERSR act: 7%; TRHR enhancer-2: 4; TRHR agonist-2: inconclusive

Results for COc1ccc(CN2CCC(C(=O)Nc3ccc(Oc4ccccc4)nc3)CC2)cc1F ?
TRPML1 inh: -12; TRHR agonist-1: 2; TRPML1 ag: 1; TRHR enhancer-1: 72*; GRP78 ERSR act: -3%; TRHR enhancer-2: -2; TRHR agonist-2: inconclusive

How did CC(C)Nc1ncnc2c1cnn2-c1ccc(Cl)cc1 do in these assays?
TRPML1 inh: 11; TRHR agonist-1: 2; TRPML1 ag: 0; TRHR enhancer-1: 55*; GRP78 ERSR act: -7%; TRHR enhancer-2: -6; TRHR agonist-2: 1%

How did Cc1ccccc1CN1[C@H](C)[C@H](c2ccccc2)OCCS1(=O)=O do in these assays?
TRPML1 ag: -1; GRP78 ERSR act: -1%

What do the screens show for `CC(C)C[C@@H](CN(C)N=O)N(C[C@H](Cc1ccccc1)N(CCc1ccccc1)N=O)N=O`?
TRPML1 inh: 4; TRHR agonist-1: 1; TRPML1 ag: 0; TRHR enhancer-1: -5; GRP78 ERSR act: 1%

Results for COc1ccc(CN=Cc2[nH]c3ccc(Br)c(Cl)c3c2O)cc1 ?
TRPML1 inh: 12; TRHR agonist-1: 1; TRPML1 ag: 3; TRHR enhancer-1: -3; GRP78 ERSR act: -3%

What do the screens show for `CC(C)NC(=O)[C@@H]1C[C@@H](Sc2nc3ccccc3[nH]2)CN1C1Cc2ccccc2C1`?
GRP78 ERSR act: 1%

Results for CSCCCNC(=S)Nc1ccc(N2CCOCC2)cc1 ?
TRPML1 inh: 0; TRHR agonist-1: 0; TRPML1 ag: 0; TRHR enhancer-1: 43*; GRP78 ERSR act: -1%; TRHR enhancer-2: -3; TRHR agonist-2: 1%

How did COc1ccc(-c2cc(C(=O)Nc3cc(C)nn3-c3ccccc3)no2)cc1OC do in these assays?
TRPML1 inh: 1; TRHR agonist-1: 0; TRPML1 ag: -1; TRHR enhancer-1: 57*!; GRP78 ERSR act: 0%; TRHR enhancer-2: -7; TRHR agonist-2: 2%

What do the screens show for `O=C(N/N=C/c1ccc(N2CCOCC2)c([N+](=O)[O-])c1)c1ccc(F)cc1`?
TRPML1 inh: 10; TRHR agonist-1: 0; TRPML1 ag: 1; TRHR enhancer-1: 100*; GRP78 ERSR act: -4%; TRHR enhancer-2: 7; TRHR agonist-2: 2%

What do the screens show for `CCc1ccc(OCC(=O)Nc2ccc3c(c2)c2ccccc2n3CC)cc1`?
TRPML1 inh: 20; TRHR agonist-1: 0; TRPML1 ag: 0; TRHR enhancer-1: 2; GRP78 ERSR act: -4%

Results for CCOC(=O)c1c(NC(=O)Cn2c(C)nc3ccccc32)sc2c1CCC2 ?
TRPML1 inh: -5; TRHR agonist-1: -1; TRPML1 ag: 1; TRHR enhancer-1: 60*; GRP78 ERSR act: -2%; TRHR enhancer-2: -5; TRHR agonist-2: 6%

Results for O=C(O)c1cccc(NC(=O)c2ccccc2NC(=O)c2ccccc2F)c1 ?
TRPML1 inh: 8; TRHR agonist-1: 1; TRPML1 ag: 0; TRHR enhancer-1: 13; GRP78 ERSR act: 2%

How did COc1cccc(CNC(=O)c2c(OC)cc(=O)n3c2CCN(C(=O)C2CC24CCCCC4)CC3)c1 (configuration not stated) do in these assays?
GRP78 ERSR act: -2%

What do the screens show for `CCOc1ccc(NC(C)C(=O)N/N=C/c2cccs2)cc1` (configuration not stated)?
TRPML1 inh: 8; TRHR agonist-1: 0; TRPML1 ag: 0; TRHR enhancer-1: 50*; GRP78 ERSR act: -1%; TRHR enhancer-2: -5; TRHR agonist-2: 1%

How did O=C1/C(=C/c2ccccc2)Nc2ccccc21 do in these assays?
TRPML1 inh: -8; TRHR agonist-1: 50*; TRPML1 ag: inconclusive; TRHR enhancer-1: 10; GRP78 ERSR act: 6%; TRHR enhancer-2: 14; TRHR agonist-2: 16µM*

What do the screens show for `COc1cc(=O)n2c(c1C(=O)N(C)Cc1nonc1C)CCN(C(=O)c1cc(C)ccc1C)CC2`?
GRP78 ERSR act: -5%

What do the screens show for `O=[S+]([O-])(c1cc2ccccc2o1)N1CCN([S+](=O)([O-])c2c(F)cccc2F)CC1`?
TRHR agonist-1: 1; TRHR enhancer-1: -2

How did CCCCn1nnnc1C(c1cc2ccccc2o1)N1CCN(c2c(C)cccc2C)CC1 (configuration not stated) do in these assays?
TRPML1 ag: 1

What do the screens show for `CC(=O)c1cccc(NC(=O)CSCc2ccccc2)c1`?
TRPML1 inh: -2; TRHR agonist-1: 0; TRPML1 ag: 0; TRHR enhancer-1: -6; GRP78 ERSR act: 6%
